Consider 106 compounds from PubChem BioAssay AID2546 (National Center for Advancing Translational Sciences (NCATS), 2010).

Among all 310,000 compounds or so, about 11,000 (3.5%) were called active. Roughly 8% stayed inconclusive and do not appear here. Calls come from the whole dose curve; as a rule, active = well fitted inhibition curve with a large enough effect; inconclusive = small, poorly fitted or top-dose-only effect, or effect the other way; inactive = flat fitted curve, though single readings scatter. The list comes from a sample in which actives are over-represented; it also holds similar structures and randomly drawn compounds. Entries that show only a call come without a potency.
Potency is the fitted concentration of half-maximal effect.

The nature of this assay: VP16 counterscreen qHTS for inhibitors of ROR gamma transcriptional activity.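 Note: Gal4-VP16 expression switched on by copper sulfate through the metallothionein promoter; nearly all actives have a fitted effect of over 50% in size.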 As to conditions: Drosophila S2 Gal4-VP16 UAS-luciferase, luminescence, 20 h; series mostly up to 53.6 µM.
Regarding `O=C(O)CCCn1c(=O)c2cccn2c2ccc(F)cc21`, the Potency entry was “inactive”.
As for `Cc1ccccc1C(=O)Nc1ccc(N2CCCCCC2)cc1`, the Potency result was “inactive”.
In the case of `c1ccc(-c2cn3c(n2)CCc2ccc4cccnc4c2-3)cc1`, the Potency is 7.94 µM (active).
On to `CC(=O)c1ccc(NC(=O)c2ccc(-n3cncn3)c([N+](=O)[O-])c2)cc1`, for which the Potency entry was “inactive”.
`Cc1nn(-c2ccccc2)c(C)c1C(=O)OCC(=O)NC(=O)NC1CCCCC1`: the Potency result was “inactive”.
In the case of `COc1cc(SC)ccc1C(=O)N(Cc1ccccc1)c1ccccc1`, the Potency result was “inactive”.
`Cc1nnc(NC(=O)Nc2ccc(Cl)c(Cl)c2)s1`: the Potency entry is “inactive”.
Regarding `O=C(/C=C/c1ccc([N+](=O)[O-])o1)NNC(=O)c1ccc(F)cc1`, the Potency was 4.47 µM (active).
The same measure, in the same setting: to `C=CCNC(=S)NNC(=O)c1ccc(Br)o1` belongs “inactive”; to `Cc1csc(NC(=S)Nc2cccc(Cl)c2)n1`, 1 µM (active).
For `CC(C)(C)c1cc(C(=O)N/N=C/c2ccc([N+](=O)[O-])s2)n[nH]1`, the Potency was 12.6 µM (active).
Take `CN(C)S(=O)(=O)c1ccc(NC(=O)N2CCOCC2)cc1`: the Potency result is “inactive”.
For `COc1ccc(Cc2nc3ccc(C(=O)NCC4CCOCC4)cc3o2)cc1OC`, the Potency entry is “inactive”.
The same measure, in the same setting: the result for `COC(=O)C(C)Sc1nc2c(c(=O)n(C)c(=O)n2C)n1Cc1cccc(C)c1` (stereo unspecified) reads “inactive”; that for `CCc1cc(=O)oc2c(C)c(OCC(=O)N3CC[C@@]4(O)CCCC[C@H]4C3)ccc12`, “inactive”; that for `CC1=C(C(=O)NC2CC(C)(C)Cc3c2cnn3-c2ccc(C)cc2)OCCO1` (stereo unspecified), “inactive”.
Still for that read-out and setting: to `O=C1CCC(C(=O)N2CCCCO2)CN1Cc1cccc(C(F)(F)F)c1` (stereo unspecified) belongs “inactive”; to `CCOc1ccccc1/C=N/Nc1nc2ccccc2o1`, 7.08 µM (active); to `Cc1nc2ccccc2c(=O)n1NC(=O)c1ccccc1`, “inactive”.
As for `O=C(N/N=C/c1ccc2c(c1)OCO2)c1ccc(Cn2cc([N+](=O)[O-])cn2)o1`, the Potency entry is “inactive”.
As for `Cc1ccnc(N2C(=O)c3ccccc3C2Nc2ccc3c(c2)OCCO3)c1` (stereo unspecified), the Potency result is “inactive”.
As for `CC1(C(=O)NCCc2c[nH]c3ccccc23)C=CC2(CCCCC2)N1C(=O)c1ccccc1` (stereo unspecified), the Potency result was “inactive”.
For `CCOc1ccccc1N1CN(Cc2ccccc2)CNC1=S`, the Potency is 11.2 µM (active).
Regarding `Cc1ccc(NC(=O)C(=O)NCc2ccco2)c(C)c1`, the Potency entry is “inactive”.
Consider `CNC(=S)N/N=C/c1ccc(OCc2ccccc2)c(Br)c1`, for which the Potency was 3.55 µM (active).
As to `O=C(NNC(=S)NC(=O)c1cn(-c2ccccc2)nc1-c1ccccc1)c1ccncc1`, the Potency was 8.91 µM (active).
On to `CC(C)NC(=S)NN=C1CCCCCCCCCCC1`, for which the Potency was 5.01 µM (active).
For the compound `CN1CCN(S(=O)(=O)c2ccc(NC(=S)NC(=O)C3CC3)cc2)CC1`, the Potency result was “inactive”.
Still for that read-out and setting: to `CC1CCCN(S(=O)(=O)c2ccc(C(=O)Nc3nnc(-c4ccncc4)o3)cc2)C1` (stereo unspecified) belongs “inactive”; to `NC(=O)c1cc(S(=O)(=O)N2CCCC2)ccc1OCc1ccc(F)cc1`, “inactive”.
On the same count and under the same terms, to `COc1ccc(CCNC(=O)CCc2cn(C)c3ccccc23)c(OC)c1` belongs “inactive”.
On to `O=C1c2ccccc2C(=O)N1CCOc1ccc(F)cc1`, for which the Potency entry is “inactive”.
As to `COc1cccc2c(C)c(C(=O)O)[nH]c12`, the Potency is 10 µM (active).
In the case of `C(=N\n1cnnc1)/c1cccnc1`, the Potency result is “inactive”.
Still for that read-out and setting: the result for `Cc1ccccc1OCC(=O)Nc1ccc(S(=O)(=O)N2CCOCC2)cc1` reads “inactive”; that for `Cc1cc(O)c(C(=O)/C=C/c2c(F)c(F)c(F)c(F)c2F)c(=O)o1`, “inactive”.
Consider `Cc1ccc(/C=C2/SC(=S)N(CCC(=O)NCCCN3CCOCC3)C2=O)cc1`, for which the Potency entry is “inactive”.
With `CCN(CC(=O)Nc1cccc(S(N)(=O)=O)c1)Cc1nc2ccccc2c(=O)[nH]1`, the Potency is 7.94 µM (active).
Regarding `COC(=O)CNC(=O)c1cc(-c2ccncc2)nc2ccccc12`, the Potency entry was “inactive”.
On the same count and under the same terms, to `CCOc1c(Br)cc(/C=C2\C(=O)N(CCC#N)N=C2C)cc1OC` belongs 11.2 µM (active).
`O=C(c1ccc(Cl)cc1)n1cnc2ccccc21`: the Potency result was “inactive”.
As for `COc1ccc(C(=O)NC(=S)N2CCCCC2c2cccnc2)cc1OC` (stereo unspecified), the Potency was 17.8 µM (active).
The same measure, in the same setting: to `CCCCC[C@H]1CN(C2CCCCC2)C(=O)[C@@H]1CC(=O)NCc1ccc(OC)cc1` belongs “inactive”.
On to `Cc1cc(NC(=O)c2ccccc2C)no1`, for which the Potency entry is “inactive”.
On the same count and under the same terms, the result for `O=C(Nc1ccnc(-c2ccncc2)n1)c1cccs1` reads “inactive”; that for `O=C(c1ccc(S(=O)(=O)N2CCCC2)cc1)N1CCN(c2ccccc2F)CC1`, “inactive”.
Take `COc1cc(SC)ccc1C(=O)Nc1nc(C)cs1`: the Potency was 3.98 µM (active).
With `CC(=O)c1ccc(NC(=O)c2sc3nc4n(c(=O)c3c2C)CCCCC4)cc1`, the Potency entry was “inactive”.
With `CCCn1c(=S)[nH]c2ccc(C(F)(F)F)cc21`, the Potency entry was “inactive”.
In the case of `O=C1C(=O)N(CCN2CCOCC2)C(c2cccc(Cl)c2)/C1=C(/O)c1ccc2c(c1)OCO2` (stereo unspecified), the Potency entry is “inactive”.
Turning to `CCCNC(=O)CCc1c(C)nc2c(c(C)nn2-c2ccc(C)cc2)c1C`, the Potency result is “inactive”.
In the case of `CC1=NN(C(=O)CCc2ccccc2O)C(O)(C(F)(F)F)C1` (stereo unspecified), the Potency is 12.6 µM (active).
For `Cc1ccc(Cn2c(C)c3cnn(CC(=O)NCc4ccccn4)c(=O)c3c2C)cc1`, the Potency entry is “inactive”.
Take `Cc1ccc(CSc2nsc(C)c2C#N)cc1`: the Potency entry is “inactive”.
Take `COc1ccc(CNC(=O)C(C)NCc2ccccc2Cl)cc1` (stereo unspecified): the Potency entry was “inactive”.
`Cc1cccc(C)c1N1C(=O)CN(Cc2ccccc2)C1=S`: the Potency entry was “inactive”.
On to `CC(=O)NCC(=O)N1CCC(n2nccc2NC(=O)CCCc2ccccc2)CC1`, for which the Potency entry is “inactive”.
Consider `c1ccc2[nH]c(-c3nc4ccccc4[nH]3)nc2c1`, for which the Potency was 10 µM (active).
For the compound `COc1ccc(C(O)(C2CCCCC2)C(CN2CCCC2)c2ccccc2)cc1` (stereo unspecified), the Potency entry is “inactive”.
For `Cc1ccc(-c2noc(C3CCCN(C(=O)c4cccc(Cl)c4)C3)n2)o1` (stereo unspecified), the Potency result is “inactive”.
For `O=C(NCc1ccncc1)NC12CC3CC(CC(C3)C1)C2`, the Potency result was “inactive”.
For the compound `Cc1cccc([C@@H]2[C@@H]3C(=O)N(Cc4ccccc4)C(=O)[C@@H]3[C@]3(C)C(=O)N(c4ccc(Br)cc4)C(=O)N23)c1`, the Potency entry is “inactive”.
Consider `COc1ccc(CN2CN(C(C)C)CSC2=S)cc1`, for which the Potency entry is “inactive”.
Regarding `CCCOc1ccc(Cc2c(O)nc(SC)[nH]c2=O)cc1C`, the Potency entry was “inactive”.
The same measure, in the same setting: the result for `CN(Cc1ccccc1)C(=O)CCc1ccccc1` reads “inactive”.
Still for that read-out and setting: to `COc1cccc(C(=O)NCCSc2ccc(Br)cc2)c1` belongs “inactive”; to `COc1cccc(CNS(=O)(=O)c2ccc3c(c2)CC(C)N3C(C)=O)c1` (stereo unspecified), “inactive”.
In the case of `Cc1ccsc1C(=O)OCC(=O)c1cc(C)n(CC2CCCO2)c1C` (stereo unspecified), the Potency is 7.08 µM (active).
As for `O=C(NNC(=O)C(O)c1ccccc1)NC1CCCCC1` (stereo unspecified), the Potency entry was “inactive”.
As for `Oc1c(C=Nc2cccc3nsnc23)ccc2ccccc12`, the Potency result is “inactive”.
As for `Cc1cc2cc(CNC(=O)c3ccc(S(=O)(=O)N4CCOCC4)cc3)ccc2[nH]1`, the Potency entry is “inactive”.
For `CCOc1ccccc1-c1cc(C(=O)N/N=C(\C)c2cccnc2)c2ccccc2n1`, the Potency entry is “inactive”.
In the case of `O=[N+]([O-])c1ccccc1/C=N/n1c(COc2ccccc2)n[nH]c1=S`, the Potency result was “inactive”.
As for `C/C(=N\Nc1nncc2ccccc12)c1ccc(Cl)c([N+](=O)[O-])c1`, the Potency result is “inactive”.
For `O=C(C1CC1)N1N=C(c2ccc(Br)cc2)CC1(O)C(F)(F)F` (stereo unspecified), the Potency result was “inactive”.
`C[C@H](C(=O)CC(=O)OC(C)(C)C)[C@H](O)c1ccc(C(F)(F)F)cc1`: the Potency result is “inactive”.
Take `COc1cc2c(cc1/C=C1/NC(=O)N(c3ccccc3)C1=O)OCO2`: the Potency result was “inactive”.
Turning to `COc1ccc(CCN2CC(C(=O)NCCN3CCNC3=O)CCC2=O)cc1` (stereo unspecified), the Potency result is “inactive”.
With `COC(=O)COc1ccc(S(=O)(=O)Nc2ccc(NC(C)=O)cc2)cc1`, the Potency result is “inactive”.
For the compound `FC(F)(F)c1cccc(N/N=C/c2ccccc2)c1`, the Potency result was “inactive”.
Regarding `CC(=O)c1nc2ccccc2n1Cc1ccccc1`, the Potency entry was “inactive”.
On to `Cc1c(CN2CC[C@@H](N3CCN(c4ccccn4)CC3)[C@H](O)C2)[nH]c2ccc(F)cc12`, for which the Potency entry was “inactive”.
Regarding `O=C(/C=C/c1ccc(F)cc1)NCCNC(=O)/C=C/c1ccc(F)cc1`, the Potency result is “inactive”.
Consider `COc1ccc(-c2noc(CNC(=O)C(C)Oc3ccccc3)n2)cc1` (stereo unspecified), for which the Potency entry is “inactive”.
Take `COc1cccc(N2C(=O)CN(Cc3ccccc3)C2=S)c1`: the Potency entry was “inactive”.
Regarding `Cc1cccc(N2C(=O)N3[C@H](c4ccc(F)cc4)[C@@H]4C(=O)N(C5CCCCC5)C(=O)[C@@H]4[C@]3(Cc3ccccc3)C2=O)c1`, the Potency entry is “inactive”.
As for `Cc1ccc(OCCOCCOc2ccc(Br)cc2/C=N\NC(=O)c2ccncc2)cc1`, the Potency was 25.1 µM (active).
On the same count and under the same terms, the result for `O=C(NC1CCCC1)C(c1c(F)cccc1Cl)N(C(=O)c1csnn1)C1CC1` (stereo unspecified) reads “inactive”; that for `COC(=O)CN1C(=O)C(C)(C)Oc2ccc(C(=O)Nc3cccc(OC)c3)cc21`, “inactive”.
For `CN1CCN(C(=O)C(=O)c2cn(CC(=O)N3CCCC3)c3ccccc23)CC1`, the Potency result was “inactive”.
In the case of `Cc1ccc(-n2c(-c3ccc(Cl)cc3)n[nH]c2=S)cc1`, the Potency is 2.51 µM (active).
As for `S=C(NCCc1ccccc1)N1CCCCC1`, the Potency entry was “inactive”.
As for `COc1ccc(Cn2c(=S)[nH]c3cc(C(=O)NCCCN4CCOCC4)ccc3c2=O)cc1`, the Potency result is “inactive”.
Consider `O=C(Nc1ccncc1)Nc1ccc(F)cc1`, for which the Potency entry was “inactive”.
Turning to `CC(=O)N1c2ccc(S(=O)(=O)N3CCCC(C(=O)Nc4cccc(Cl)c4)C3)cc2CC1C` (stereo unspecified), the Potency entry is “inactive”.
`CC(=O)Nc1ccc(NC(=O)C(C)OC(=O)c2ccccc2C(=O)c2ccc(Cl)c([N+](=O)[O-])c2)cc1` (stereo unspecified): the Potency entry is “inactive”.
As to `COc1ccc(-c2csc(Nc3ccccn3)n2)cc1`, the activity, negative = inhibition is -8.73% [at 10 µM] (inactive).
Turning to `CC(=O)c1ccc2c(c1)OCCOCCOc1ccc(C(C)=O)cc1OCCOCCO2`, the Potency result was “inactive”.
For the compound `CC(=O)Nc1ccc(S(=O)(=O)Oc2ccc(/C=N/N=C3/NC(=O)C(CC(=O)O)S3)cc2)cc1` (stereo unspecified), the Potency result was “inactive”.
Consider `CCOCC(=O)Nc1sc2c(c1C(=O)OCC)CCCC2`, for which the Potency entry was “inactive”.
With `Cc1c(C(=O)N/N=C/c2ccccc2)[nH]c2c([N+](=O)[O-])cccc12`, the Potency result is “inactive”.
For the compound `CC(=O)c1ccc(NC(=O)CCNS(=O)(=O)c2cc(Br)cnc2N)cc1`, the Potency result is “inactive”.
`Cc1cc(C)cc(NS(=O)(=O)Cc2ccccc2)c1`: the Potency result was “inactive”.
In the case of `Cc1c(NC(=O)/C=C/C(=O)O)cccc1[N+](=O)[O-]`, the Potency result is “inactive”.
Turning to `Cc1nc2ccccc2nc1N/N=C/c1ccc(O)cc1O`, the Potency was 15.8 µM (active).
As to `Cc1cnc(NC(=O)CSc2c(Cl)cccc2Cl)s1`, the Potency entry is “inactive”.
